Drawing on PubChem BioAssay AID2384 (Southern Research Specialized Biocontainment Screening …, 2010), this text covers inhibition for 111 molecules.

Structures are written as SMILES. Out of some 2,300 compounds screened, about 1,100 (48%) were called active. How the calls were made is not given here. So high a share suggests a set chosen from earlier hits. The list shows a part of the results. Entries with a potency or affinity are not part of this list.

The nature of this assay: inhibitors in S. typhi counter-screen strain, dose response, counter-screen for PhoP regulon inhibitor project, fluorescence, 4 h (AID 2384). As to conditions: S. typhi GFP reporter counter-screen; series mostly up to 150 µM. In general terms: A counterscreen serves to expose hits that act by an unwanted route or on another target.
With `COc1ccc(CC(=O)Nc2ncc([N+](=O)[O-])s2)cc1OC`, the inhibition – broadly, the drop in the measured response relative to a control, in per cent – is “inactive”.

With `Cc1ccc(CNC(=O)CCC(=O)Nc2nnc(C)s2)cc1`, the inhibition entry is “inactive”.

On to `O=C(Nc1ccc(N2CCOCC2)cc1)c1ccc(S(=O)(=O)NCc2ccco2)cc1`, for which the inhibition entry was “inactive”.

As to `O=C(NCc1ccccn1)c1nc(Cn2ccc([N+](=O)[O-])n2)no1`, the inhibition entry is “inactive”.

In the case of `CC(C)NC(=O)Nc1ccc(Br)cc1Cl`, the inhibition result was “inactive”.

Turning to `CCC1Oc2ccc(C)cc2N(CC(=O)NCC2COc3ccccc3O2)C1=O` (stereo unspecified), the inhibition entry is “inactive”.

For `CCCCOc1ccc(OCCNC(=O)c2ccco2)cc1`, the inhibition result was “inactive”.

Turning to `CCS(=O)(=O)N1CCN(C(=O)c2ccco2)CC1`, the inhibition entry is “inactive”.

`CSCCC(NC(=O)c1ccc(Br)cc1)C(=O)O` (stereo unspecified): the inhibition entry is “inactive”.

Regarding `CCOc1ccc(NC(=O)c2ccc(N)cc2)cc1`, the inhibition result was “inactive”.

For `CCCN(CCC)CC(=O)Nc1cccc2c1OCO2`, the inhibition entry was “inactive”.

Regarding `Cc1nc2ccccn2c1/C(O)=C1\C(=O)C(=O)N(CCN2CCOCC2)C1c1cccnc1` (stereo unspecified), the inhibition result was “inactive”.

For the molecule `COc1cccc(C(=O)N(CN2CCCC2=O)c2cc(C)on2)c1`, the inhibition entry is “inactive”.

For `CCCCCCC(=O)N(O)C1CC(=O)N(Cc2ccccc2)C1=O` (stereo unspecified), the inhibition result is “inactive”.

As to `COc1cc(C)nc(N2CCCC(C(=O)NCC(C)C)C2)n1` (stereo unspecified), the inhibition entry was “inactive”.

As to `CCN1C(=O)NC(c2ccccc2)C1=O` (stereo unspecified), the inhibition entry is “inactive”.

Regarding `O=C(Cn1cnc2cc([N+](=O)[O-])ccc2c1=O)Nc1ccccc1Cl`, the inhibition result is “inactive”.

For `O=C(Cn1cc(/C=C\[N+](=O)[O-])c2ccccc21)Nc1ccccc1`, the inhibition result is “inactive”.

In the case of `O=[N+]([O-])c1ccc(CN2CCSCC2)cc1`, the inhibition entry is “inactive”.

As to `CCOc1ccc2ccccc2c1C(=O)N[C@@H]1C(=O)N2[C@@H]1SC(C)(C)[C@@H]2C(=O)O`, the inhibition entry is “inactive”.

`O=C(CN(CCc1ccccc1)C(=O)CNS(=O)(=O)c1ccc(F)cc1)NCC1CCCO1` (stereo unspecified): the inhibition entry is “inactive”.

`CCOc1cc(C2NC(=O)N(C)C(C)=C2[N+](=O)[O-])ccc1OC(C)=O` (stereo unspecified): the inhibition result is “inactive”.

Take `O=C(c1ccccc1F)N1C(=O)c2cccc3cccc1c23`: the inhibition entry is “inactive”.

For `COc1ccccc1/C=N/N1C(=O)c2cccc3cccc(c23)C1=O`, the inhibition entry was “inactive”.

With `COCc1[nH]nc2c1C(c1ccc(OC)cc1)C(C#N)=C(N)O2` (stereo unspecified), the inhibition result is “inactive”.

With `Cn1c(C(O)c2ccccc2F)nc(Cl)c1Cl` (stereo unspecified), the inhibition entry is “inactive”.

`Cc1cc(Br)cc2cn[nH]c12`: the inhibition entry was “inactive”.

For the molecule `CC(C)c1c(O)nc(SCC(=O)N2CCOCC2)[nH]c1=O`, the inhibition entry is “inactive”.

For the molecule `Cc1cc(C(=O)Cn2cncn2)c(C)n1CCc1ccc(F)cc1`, the inhibition entry is “inactive”.

On to `CC(C)(C)SCCNC(=O)c1ccccc1`, for which the inhibition entry was “inactive”.

As to `O=C1C2=C(Nc3ccccc3SC2c2ccco2)c2ccccc21` (stereo unspecified), the inhibition result was “inactive”.

Take `Brc1ccc2nc(-c3c[nH]c4ccccc34)cn2c1`: the inhibition result is “inactive”.

As for `c1csc(-n2nc3ccccc3n2)c1`, the inhibition result was “inactive”.

For `O=S(=O)(Nc1ncccn1)c1ccc(NC(=S)Nc2ccccc2Cl)cc1`, the inhibition result was “inactive”.

With `CCNC(=S)Nc1cc(-c2ccc(Cl)cc2)[nH]n1`, the inhibition result is “inactive”.

On to `Cc1ccc(CCNC(=O)c2cc(S(=O)(=O)N3CCCCC3)c[nH]2)cc1`, for which the inhibition entry is “inactive”.

For `O=C(N/N=C/c1c(Cl)nc2ccccn2c1=O)c1cccnc1`, the inhibition result was “inactive”.

On to `O=c1c2ccccc2nc(COc2ccccc2)n1/N=C/c1ccc(O)cc1O`, for which the inhibition entry was “inactive”.

For the molecule `COc1nnc(-c2ccc(N3CCOCC3)c(NC(=O)c3ccc(C)cc3)c2)c2ccccc12`, the inhibition result is “inactive”.

`CC(C)(C)NC(=O)NC(=O)COC(=O)CCC1CCCC1`: the inhibition result is “inactive”.

For the molecule `COc1ccc(OC)c(CCNC(=O)CS(=O)(=O)Cc2nc(-c3ccccc3C)oc2C)c1`, the inhibition entry is “inactive”.

Take `COc1nccnc1NS(=O)(=O)c1ccc(N=Cc2c(C)[nH]n(-c3ccc(C)c(C)c3)c2=O)cc1`: the inhibition entry was “inactive”.

On to `COc1ccc(NC(=O)c2cc(Br)c(Br)s2)cn1`, for which the inhibition result was “inactive”.

On to `COc1cc2[nH]c(=S)n(CC3CCCO3)c(=O)c2cc1OC` (stereo unspecified), for which the inhibition entry is “inactive”.

With `Cc1cc([N+](=O)[O-])nn1CC(=O)Nc1cccc2nonc12`, the inhibition result was “inactive”.

On to `CN1CCN(c2ccccc2NC(=O)c2cc3c(s2)-c2ccccc2OC3)CC1`, for which the inhibition result is “inactive”.

In the case of `COc1ccc(C)cc1S(=O)(=O)N1CCCC(C(=O)NCC2CCCO2)C1` (stereo unspecified), the inhibition entry is “inactive”.

As for `O=C(Nc1ccc(Cc2ccncc2)cc1)c1cccs1`, the inhibition entry was “inactive”.

As for `C/C(Cn1nnc([N+](=O)[O-])n1)=N\NC(=O)c1ccccc1`, the inhibition result was “inactive”.

On to `COc1ccc(NC(=O)COC(=O)c2ccc([N+](=O)[O-])o2)cc1Cl`, for which the inhibition entry is “inactive”.

Regarding `O=C(Nc1ccc(N2CCOCC2)c(Cl)c1)c1ccccc1F`, the inhibition result is “inactive”.

As for `Cc1cc2oc(C(=O)NCc3ccncc3)c(C)c2cc1C`, the inhibition entry was “inactive”.

With `Cc1onc(C(=O)/C=C/N(C)C)c1C(=O)Nc1nccs1`, the inhibition result was “inactive”.

`Cc1cc(C)c2c(=O)[nH]c(SCC(=O)N3CCCCC3)nc2n1`: the inhibition entry is “inactive”.

With `COc1ccc(C2C(C(=O)N3CCC4(CC3)OCCO4)CC(=O)N2c2ccc(OC)cc2)cc1` (stereo unspecified), the inhibition entry was “inactive”.

For `COc1ccc(-c2cc(C(=O)Nc3ccc(S(=O)(=O)Nc4onc(C)c4C)cc3)c3ccccc3n2)cc1OC`, the inhibition entry is “inactive”.

As to `CCOc1ccc(N2C(=O)CN(O)C=C3N=c4ccccc4=C32)cc1`, the inhibition result is “inactive”.

As to `COc1ccc(-c2nc3cc(NC(=O)Cc4ccc(OC)c(OC)c4)ccc3o2)cc1`, the inhibition result was “inactive”.

As to `CC(=O)c1ccc(NC(=O)CN2CCCCCC2)cc1`, the inhibition result is “inactive”.

On to `C[N+]1(CC2COC3(CCCCC3)O2)CCCCC1` (stereo unspecified), for which the inhibition entry was “inactive”.

With `CCn1nnnc1SCC(=O)c1cc(Cl)ccc1OC`, the inhibition entry is “inactive”.

Regarding `COc1ccc(NC(=O)C2CCCN(C(=O)NC3CCCCC3)C2)cc1OC` (stereo unspecified), the inhibition result is “inactive”.

As to `O=c1cc(-c2ccccc2)nc2nc(-c3ccco3)[nH]n12`, the inhibition entry is “inactive”.

For the molecule `C#CCOCCOCCOCCNc1nc(N2CCN(C(=O)CCCCCCCCCCNC(=O)[C@H]([C@@H](C)CC)n3cc(CCCCCN)nn3)CC2)nc(N2CCN(C(=O)CCCCCCCCCCNC(=O)[C@@H]([C@H](C)O)n3cc(C)nn3)CC2)n1`, the inhibition entry was “inactive”.

As to `CS(=O)(=O)N1CC(C(=O)NC2CC2)Oc2ccc(Cl)cc21` (stereo unspecified), the inhibition result is “inactive”.

On to `Cc1ccc(SCc2[nH]nc3c2C(c2cccnc2)C(C#N)=C(N)O3)cc1` (stereo unspecified), for which the inhibition entry was “inactive”.

For the molecule `CCOC(=O)C1=C(C)NC(SCC(N)=O)=C(C#N)C1c1ccncc1` (stereo unspecified), the inhibition entry is “inactive”.

With `CN(CC(=O)NCc1ccncc1)S(=O)(=O)c1ccccc1`, the inhibition result is “inactive”.

As to `c1ccc2c(c1)nc(N1CCOCC1)c1c3ccccc3[nH]c21`, the inhibition result is “inactive”.

`COCCNC(=S)N=Nc1c(O)[nH]c2ccc([N+](=O)[O-])cc12`: the inhibition result was “inactive”.

As for `Cc1cc(C)c(CSc2ncnc3nc[nH]c23)c(C)c1`, the inhibition result is “inactive”.

For `O=C(c1ccco1)N1CCCN(Cc2nc(-c3ccc4c(c3)OCO4)no2)CC1`, the inhibition result is “inactive”.

As to `OCn1ncn(-c2ccccc2)c1=S`, the inhibition entry is “inactive”.

With `Cc1cc(C)c2nc(/N=C(\N)NC(=O)c3ccccc3)nc(C)c2c1`, the inhibition result was “inactive”.

In the case of `CCN(CC)/C(N)=N/c1nc(C)cc(C)n1`, the inhibition result is “inactive”.

For `COc1ccc(OC)c(NC(=O)CSc2nnc3ccc(-c4ccncc4)nn23)c1`, the inhibition result is “inactive”.

Take `O=c1ccn(CCc2c[nH]c3ccccc23)c2c1CCCC2`: the inhibition entry is “inactive”.

With `O=C(NCc1ccccc1)N[C@@H](Cc1c[nH]c2ccccc12)C(=O)O`, the inhibition entry was “inactive”.

In the case of `CN(C)C(=O)CC12CC3CC(C1)CC(CC(=O)N(C)C)(C3)C2`, the inhibition result was “inactive”.

On to `CCOC(=O)C1CCCN(C/C(O)=C(\C#N)c2nc(-c3ccccc3)cs2)C1` (stereo unspecified), for which the inhibition entry was “inactive”.

`Cc1cc(Cl)ccc1OCC(=O)Nc1nc(-c2cccnc2)cs1`: the inhibition result is “inactive”.

Take `O=C(Cn1[nH]c(=O)c2ccccc2c1=O)Nc1ccc(-c2nnc3n2CCCCC3)cc1`: the inhibition result is “inactive”.

As to `O=C1C2C3C=CC(CC3)C2C(=O)N1/N=C/c1ccc(O)cc1` (stereo unspecified), the inhibition result is “inactive”.

In the case of `Cc1cccc(NC(=O)c2sc3nc(-c4ccccc4)cn3c2C)n1`, the inhibition entry was “inactive”.

With `O=C(Nc1ccc(N2CCOCC2)c(Cl)c1)c1ccc(-n2cnnc2)cc1`, the inhibition entry is “inactive”.

In the case of `CCOC(=O)C1=C(C)NC(=O)NC1c1ccc(NC(C)=O)cc1` (stereo unspecified), the inhibition entry was “inactive”.

Consider `CSC1=NC2(C)CCCCC2C12C=CC(=O)C=C2` (stereo unspecified), for which the inhibition entry is “inactive”.

As for `Nc1cncc(C(=O)O)c1`, the inhibition result is “inactive”.

Take `CC1CCCC(NC(=O)COC(=O)CCSc2ccccc2)C1C` (stereo unspecified): the inhibition entry was “inactive”.

Turning to `Cc1cccc(NC(=O)CSc2nc3c([nH]c4ccccc43)c(=O)n2C)c1`, the inhibition result was “inactive”.

On to `CC(C)OCCCn1c(=S)[nH]c2cc3c(cc2c1=O)OCO3`, for which the inhibition entry was “inactive”.

For the molecule `CCS(=O)(=O)N1CCC(C(=O)NCc2cc(OC)ccc2OC)CC1`, the inhibition entry was “inactive”.

As for `CC(C)c1ccc(N(C(=O)C(F)(F)F)C(C(=O)NC2CCCCC2)c2ccncc2)cc1` (stereo unspecified), the inhibition entry was “inactive”.

Turning to `COc1ccc(N2CCN(c3cc(C)c4ccc(O)cc4n3)CC2)cc1`, the inhibition entry was “inactive”.

Turning to `COc1ccc(NC(=O)CCNS(=O)(=O)c2cccc3nonc23)cc1`, the inhibition result is “inactive”.

For the molecule `N=c1ccccn1CC(O)COc1ccccc1` (stereo unspecified), the inhibition result is “inactive”.

Take `CSc1nc2cc(Oc3cccc(Cl)c3Cl)c(Cl)cc2[nH]1`: the inhibition entry was “inactive”.

`Clc1ccc2nc(N3CCCCC3)[nH]c2c1`: the inhibition result was “inactive”.

Turning to `CC(=O)c1c(C)[nH]c(C(=O)CSc2nnc(-c3ccc(Cl)cc3)n2CC2CCCO2)c1C` (stereo unspecified), the inhibition entry was “inactive”.

`O=C(NC(O)C(=O)c1ccccc1)c1ccc(F)cc1` (stereo unspecified): the inhibition entry was “inactive”.

As to `CC(C)C(NC(=O)c1ccc(Cl)cc1)C(=O)NCC1CCCO1` (stereo unspecified), the inhibition entry was “inactive”.

For `Clc1ccc2c(c1)c1cc(Cl)ccc1n2CN1CCOCC1`, the inhibition entry is “inactive”.

Turning to `CC(=O)N(CCC1(c2ccc(C)cc2)CCOC(C(C)C)C1)Cc1ccco1` (stereo unspecified), the inhibition result is “inactive”.

Take `c1cc(N2CCCC2)ccc1C(c1nnnn1C1CCCCC1)N1CCOCC1` (stereo unspecified): the inhibition result is “inactive”.

For the molecule `COc1nccnc1NS(=O)(=O)c1ccc(NC(=S)NC(=O)c2cccnc2)cc1`, the inhibition entry is “inactive”.

`O=C(NC(=S)Nc1ccc(S(=O)(=O)Nc2nccs2)cc1)c1cccnc1`: the inhibition entry is “inactive”.

`C=C(C)COc1ccc2c(C)c(CCC(=O)NC3CC3)c(=O)oc2c1`: the inhibition entry is “inactive”.

For `O=C1C(Cl)=C(NCc2cccnc2)C(=O)c2ccccc21`, the inhibition entry is “inactive”.

For `O=C(c1ccccc1)N1CCN(c2ccc([N+](=O)[O-])c(NCc3ccco3)c2)CC1`, the inhibition entry was “inactive”.

In the case of `CCCC(=O)Nc1c2c(nn1-c1ccc(C)cc1C)CSC2`, the inhibition entry is “inactive”.

As for `NC(N)=NC(N)=Nc1cccc2ccccc12`, the inhibition entry is “inactive”.
